Laboratory results taken from PubChem BioAssay (Tox21).
Records with an inconclusive call do not appear. Calls of active or inactive are those of the source. Unless noted, the call rests on the fitted dose curve; in most records, active means well fitted curve in the direction sought with a large enough effect in the repeat runs; inconclusive means weak or mixed curves; inactive means no such curve, though single readings can be large; an effect the other way counts as inactive or inconclusive.

Key:
[1] = qHTS assay to identify small molecule antagonists of the sonic hedgehog signaling (Shh) pathway (AID 1259369; calls by dose curve; further: nearly all actives have a fitted effect of over 45% in size)
Summary of the method: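 Stable Gli1-Luc reporter NIH/3T3 clone; quantitative HTS in stimulated mode with conditioned medium. Luminescence measured after 24hr compound treatment at 37 C.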

[2] = qHTS assay to identify small molecule agonists of the androgen receptor (AR) signaling pathway in the presence of an antagonist - cell viability counter screen (AID 1259379);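 further: MDA-kb2 human breast cancer cells carrying an MMTV luciferase reporter; series mostly up to about 92 µM; nearly all actives have a fitted effect of over 25% in size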
Summary of the method: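 Nilutamide-containing (3.0uM final) MDA-kb2 cultures, 3,000 cells/well, were treated with compounds across 15 concentrations. After 16 hr at 37C with no CO2, cell viability was determined by CellTiter-Fluor fluorescence in the luciferase assay wells.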

[3] = qHTS assay to identify small molecule agonists of the estrogen receptor beta (ER-beta) signaling pathway - cell viability counter screen (AID 1259380); further: nearly all actives have a fitted effect of over 30% in size
Summary of the method: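 Steps: plate ER-beta-UAS-bla HEK293T cells, rest 6 hr; add compounds in DMSO; incubate 16 hr at 37C, 5% CO2; add FRET substrate 2 hr; add CellTiter-Glo, wait 30 min at room temperature; read luminescence.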

[4] = qHTS assay to identify small molecule antagonists of the estrogen receptor beta (ER-beta) signaling pathway - cell viability counter screen (AID 1259382);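 further: HEK293T cells carrying ER-beta-UAS-bla reporter stimulated with estradiol; series mostly up to about 92 µM; nearly all actives have a fitted effect of over 55% in size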
Summary of the method: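 Viability is scored by CellTiter-Glo luminescence (30 min, room temperature) in ER-beta-UAS-bla HEK293T wells already read for reporter fluorescence. Compound exposure lasts 16 hr at 37C alongside 1nM 17-beta-estradiol in charcoal-stripped serum medium.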

[5] = qHTS assay to identify small molecule agonists of the estrogen receptor alpha (ER-alpha) signaling pathway in the presence of an antagonist - cell viability counter screen (AID 1259386);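 further: series mostly up to about 92 µM; cells exposed to compounds for 22 h at 37 °C before the viability read; nearly all actives have a fitted effect of over 30% in size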
Summary of the method: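 In this counter screen, compound effects on VM7Luc4E2 viability were tested in the presence of the antagonist ICI-182,780 at 10.0nM final. Compounds were dosed at 15 concentrations, exposure lasted 22hr, and the CellTiter-Fluor signal was read.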

[6] = target: Progesterone receptor (Homo sapiens) (UniProt P06401); test: qHTS assay to identify small molecule agonists of the progesterone receptor (PR) signaling pathway (AID 1346784; calls by dose curve; further: nearly all actives have a fitted effect of over 30% in size)
Sequence of Progesterone receptor (Homo sapiens) (P06401 whole entry, looked up): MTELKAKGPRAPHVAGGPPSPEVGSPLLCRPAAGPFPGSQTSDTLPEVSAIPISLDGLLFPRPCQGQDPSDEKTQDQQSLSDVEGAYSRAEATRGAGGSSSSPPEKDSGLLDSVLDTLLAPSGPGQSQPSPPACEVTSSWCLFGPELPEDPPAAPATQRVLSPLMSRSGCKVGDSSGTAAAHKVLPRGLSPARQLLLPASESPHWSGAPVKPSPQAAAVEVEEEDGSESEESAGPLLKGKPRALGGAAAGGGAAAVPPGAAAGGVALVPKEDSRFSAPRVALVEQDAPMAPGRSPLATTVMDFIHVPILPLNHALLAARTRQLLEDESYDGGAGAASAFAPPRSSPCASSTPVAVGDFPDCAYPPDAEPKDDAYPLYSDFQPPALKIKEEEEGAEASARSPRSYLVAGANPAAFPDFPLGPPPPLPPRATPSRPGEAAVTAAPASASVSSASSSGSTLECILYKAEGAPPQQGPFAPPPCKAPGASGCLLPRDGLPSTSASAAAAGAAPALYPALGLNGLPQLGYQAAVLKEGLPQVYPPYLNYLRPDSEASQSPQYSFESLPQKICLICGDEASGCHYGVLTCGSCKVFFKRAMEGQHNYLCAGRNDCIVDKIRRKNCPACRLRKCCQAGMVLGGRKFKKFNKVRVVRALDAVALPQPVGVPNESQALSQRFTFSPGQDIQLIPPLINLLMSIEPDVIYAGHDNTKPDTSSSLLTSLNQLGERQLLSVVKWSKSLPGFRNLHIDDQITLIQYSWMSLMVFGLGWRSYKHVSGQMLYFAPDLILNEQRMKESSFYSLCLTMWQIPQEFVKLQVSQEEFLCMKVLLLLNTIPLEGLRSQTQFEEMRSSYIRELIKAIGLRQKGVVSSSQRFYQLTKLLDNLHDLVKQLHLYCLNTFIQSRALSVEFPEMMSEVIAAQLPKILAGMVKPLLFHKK
Summary of the method: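 Fluorescence from LiveBLAzer B/G FRET substrate cleavage (2 hr, RT) reported PR activation in PR-UAS-bla HEK 293T cells treated 16 hr at 37C/5% CO2 with compounds; medium contained 2% charcoal-stripped FBS.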

[7] = target: Progesterone receptor (Homo sapiens) (UniProt P06401); test: qHTS assay to identify small molecule antagonists of the progesterone receptor (PR) signaling pathway (AID 1346795; active means well fitted inhibition curve with a large enough effect in the signal ratio in the repeat runs, not every such curve was filed as active; the % refers to the signal ratio)
Summary of the method: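 Fluorescence intensity measured 2 hr after adding beta-lactamase FRET substrate to PR-UAS-bla HEK293T cells that had been co-treated 16 hr with compound and 1 nM R5020 (final concentration) in 2% charcoal-stripped FBS.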

[8] = qHTS assay to identify small molecule antagonists of the progesterone receptor (PR) signaling pathway - cell viability counter screen (AID 1346798); further: series mostly up to about 92 µM; nearly all actives have a fitted effect of over 50% in size
Summary of the method: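 CellTiter-Glo luminescence; PR-UAS-bla HEK293T, 3,000 cells/well; compound + R5020, 16 hr, 37C/5% CO2; 30 min RT before read.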

[9] = qHTS assay to identify small molecule agonists of the progesterone receptor (PR) signaling pathway - cell viability counter screen (AID 1346799; calls by dose curve; further: nearly all actives have a fitted effect of over 45% in size)
Summary of the method: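 In parallel with the beta-lactamase readout, cytotoxicity toward PR-UAS-bla HEK293T cells was measured by CellTiter-Glo luminescence following 16 hr compound incubation in 2% charcoal-stripped FBS medium.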

[10] = qHTS assay to identify small molecule antagonists of the TGF-beta/Smad signaling pathway - cell viability counter screen (AID 1346824); further: nearly all actives have a fitted effect of over 50% in size
Summary of the method: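 Cytotoxicity counter-screen run in the same wells as the beta-lactamase Smad reporter read: CellTiter-Glo luminescence after 30 min at room temperature. HEK 293T SBE-bla cells had 5 hr compound exposure at 37 C with TGF-beta1 (0.25 ng/mL stock).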

[11] = qHTS assay to identify small molecule agonists of the TGF-beta/Smad signaling pathway (AID 1346859; active means well fitted activation curve with a large enough effect in the signal ratio in the repeat runs, not every such curve was filed as active; the % refers to the signal ratio; further: series mostly up to about 77 µM)
Summary of the method: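 After overnight seeding, SBE-bla HEK 293T cells are dosed with compounds in DMSO and kept 5 hr at 37 C, 5% CO2. LiveBLAzer-type FRET substrate is then applied for 2 hr at room temperature.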

[12] = target: Thyrotropin-releasing hormone receptor (Homo sapiens) (UniProt P34981); test: qHTS assay to identify small molecule antagonists of the thyrotropin-releasing hormone receptor (TRHR) signaling pathway (AID 1346877; active means well fitted inhibition curve with a large enough effect in the repeat runs, not every such curve was filed as active; further: series mostly up to about 51 µM)
Sequence of Thyrotropin-releasing hormone receptor (Homo sapiens) (P34981 whole entry, looked up): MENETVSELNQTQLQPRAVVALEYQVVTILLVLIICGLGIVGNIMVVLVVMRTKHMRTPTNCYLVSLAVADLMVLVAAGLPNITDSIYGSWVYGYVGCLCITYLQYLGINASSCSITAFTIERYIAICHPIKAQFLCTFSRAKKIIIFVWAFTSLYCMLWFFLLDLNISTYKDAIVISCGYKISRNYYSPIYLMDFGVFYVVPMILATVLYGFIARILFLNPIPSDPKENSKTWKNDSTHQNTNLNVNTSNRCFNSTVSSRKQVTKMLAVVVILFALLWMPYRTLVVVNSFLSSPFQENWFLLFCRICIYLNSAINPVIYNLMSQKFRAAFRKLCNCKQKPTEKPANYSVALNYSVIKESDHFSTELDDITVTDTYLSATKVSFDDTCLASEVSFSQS
Summary of the method: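 Kinetic fluorescence (3 min, 1 s resolution) following stimulation with TRH at 1 nM final; HEK293 cells bearing human TRHR; 5 min compound preincubation at RT; concentration-response over 15 points, triplicates.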

[13] = target: Thyrotropin-releasing hormone receptor (Homo sapiens) (UniProt P34981); test: qHTS assay to identify small molecule agonists of the thyrotropin-releasing hormone receptor (TRHR) signaling pathway (AID 1346891; calls by dose curve;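 further: HEK293 cells expressing TRHR with calcium dye readout; series mostly up to about 58 µM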)
Summary of the method: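 Compounds were tested as agonists at 15 concentrations, in triplicate, on TRHR-Hek293 cells; calcium-sensitive dye fluorescence was recorded for 3 min following addition.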

[14] = Human pregnane X receptor (PXR) small molecule agonists, qHTS cell viability counter screen (AID 1346977); further: nearly all actives have a fitted effect of over 50% in size
Summary of the method: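 Viability counter screen: CellTiter-Fluor signal in PXR-Luc HepG2 cells, 24hr compound exposure, 37C, 5% CO2.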

[15] = qHTS assay to identify small molecule agonists of the TGF-beta/Smad signaling pathway - cell viability counter screen (AID 1346829); further: top concentration of the series differs between compounds; nearly all actives have a fitted effect of over 45% in size
Summary of the method: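 Compound-treated SBE-bla HEK 293T cells (5 hr, 37 C) were assessed for viability with CellTiter-Glo in parallel with the reporter read.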

[16] = target: Estrogen receptor (Homo sapiens) (UniProt P03372); test: qHTS assay to identify small molecule agonists of the estrogen receptor alpha (ER-alpha) signaling pathway in the presence of an antagonist (AID 1259383; calls by dose curve; further: top concentration of the series differs between compounds; nearly all actives have a fitted effect of over 15% in size)
Sequence of Estrogen receptor (Homo sapiens) (P03372 whole entry, looked up): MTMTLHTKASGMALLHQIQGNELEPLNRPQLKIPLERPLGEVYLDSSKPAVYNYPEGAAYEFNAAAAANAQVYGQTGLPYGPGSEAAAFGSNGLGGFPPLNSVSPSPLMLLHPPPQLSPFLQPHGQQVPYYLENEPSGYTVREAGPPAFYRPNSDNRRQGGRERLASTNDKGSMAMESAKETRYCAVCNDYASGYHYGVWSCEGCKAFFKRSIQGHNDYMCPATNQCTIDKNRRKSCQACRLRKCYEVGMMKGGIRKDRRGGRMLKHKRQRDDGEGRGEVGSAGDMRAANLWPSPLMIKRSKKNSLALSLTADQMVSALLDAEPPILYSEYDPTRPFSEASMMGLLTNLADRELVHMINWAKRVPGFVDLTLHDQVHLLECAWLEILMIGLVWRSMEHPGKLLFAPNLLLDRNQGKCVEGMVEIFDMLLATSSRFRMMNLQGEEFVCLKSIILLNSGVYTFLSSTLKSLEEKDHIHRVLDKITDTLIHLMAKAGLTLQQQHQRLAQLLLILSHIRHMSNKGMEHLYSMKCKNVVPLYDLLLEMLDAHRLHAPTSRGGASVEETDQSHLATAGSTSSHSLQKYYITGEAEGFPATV
Summary of the method: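 Readout was ERE-driven luciferase luminescence in VM7Luc4E2 cells, which express full-length ER-alpha endogenously. Compounds were tested at 15 concentrations for 22hr alongside 10.0nM ICI-182,780 (final concentration).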

[17] = qHTS assay to identify small molecule agonists or antagonists of the thyroid stimulating hormone receptor (TSHR) signaling pathway - wild type cell line counter screen (AID 1259384; calls by dose curve)
Summary of the method: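 Counter screen in untransfected Hek293: compounds (15-point titration, triplicate) plus phosphodiesterase inhibitor Ro20-1724 added after 18 h plating; 30 min RT. Intracellular cAMP via competitive d2/cryptate immunoassay, 1 h incubation.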

[18] = target: Thyrotropin receptor (Homo sapiens) (UniProt P16473); test: qHTS assay to identify small molecule antagonists of the thyroid stimulating hormone receptor (TSHR) signaling pathway (AID 1259385; calls by dose curve; further: nearly all actives have a fitted effect of over 20% in size)
Sequence of Thyrotropin receptor (Homo sapiens) (P16473 whole entry, looked up): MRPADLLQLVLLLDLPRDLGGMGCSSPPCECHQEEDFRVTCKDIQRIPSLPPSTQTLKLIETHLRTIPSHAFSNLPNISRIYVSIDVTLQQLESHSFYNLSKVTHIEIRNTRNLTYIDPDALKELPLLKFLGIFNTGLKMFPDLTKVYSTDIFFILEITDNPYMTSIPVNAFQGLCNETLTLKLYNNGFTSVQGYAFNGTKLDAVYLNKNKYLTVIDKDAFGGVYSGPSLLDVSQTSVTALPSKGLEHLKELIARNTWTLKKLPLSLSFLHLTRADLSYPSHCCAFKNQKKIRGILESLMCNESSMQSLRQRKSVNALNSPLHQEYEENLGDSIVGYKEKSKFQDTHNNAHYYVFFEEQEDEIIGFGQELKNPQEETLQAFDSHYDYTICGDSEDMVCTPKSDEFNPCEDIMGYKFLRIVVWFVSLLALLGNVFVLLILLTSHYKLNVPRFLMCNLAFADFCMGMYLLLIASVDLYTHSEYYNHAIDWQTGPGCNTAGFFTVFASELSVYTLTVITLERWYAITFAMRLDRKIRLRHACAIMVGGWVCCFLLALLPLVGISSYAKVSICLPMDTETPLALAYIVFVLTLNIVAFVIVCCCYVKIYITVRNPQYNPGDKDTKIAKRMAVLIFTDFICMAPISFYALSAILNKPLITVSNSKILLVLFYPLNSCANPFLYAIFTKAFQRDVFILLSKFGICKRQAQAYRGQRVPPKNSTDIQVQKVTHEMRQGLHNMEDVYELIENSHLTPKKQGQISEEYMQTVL
Summary of the method: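 Antagonist mode: compound-treated TSHR-expressing HEK293 cells were stimulated with 1.5 ng/mL TSH (final) in presence of Ro20-1724 for 30 min at RT. HTRF cAMP detection after 1 h; each compound tested at 15 concentrations, triplicate.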
On the % scale 0 is the no-effect control and ±100 the full control effect.

C[N+](C)(C)CCCCCC[N+](C)(C)C
inactive: Potency [1] | Potency [2] | Potency [3] | Potency [4] | Potency [5] | Potency [6] | Potency [7] | Potency [8] | Potency [9] | Potency [10] | outcome [11] | outcome [12] | outcome [13] | Potency [14]

CC/C=C\CC/C=C/CO
inactive: Potency [1] | Potency [2] | Potency [3] | Potency [4] | Potency [5] | Potency [6] | Potency [7] | Potency [8] | Potency [9] | Potency [10] | outcome [15] | outcome [11] | outcome [13] | Potency [14]

Nc1ccc(S(=O)(=O)Nc2ccnn2-c2ccccc2)cc1
inactive: Potency [1] | activity change, negative = cytotoxicity [2] -0.249% [at 19 µM] | activity change, negative = cytotoxicity [3] 9.8% [at 19 µM] | activity change, negative = cytotoxicity [4] 5.67% [at 19 µM] | activation [16] -0.0289% [at 19 µM] | cAMP activity change [17] 3.46% [at 18.9 µM] | activity change, negative = inhibition [18] 0.942% [at 19 µM] | activity change, negative = cytotoxicity [5] 1.05% [at 19 µM] | Potency [7] | Potency [8] | viability change, negative = cytotoxic [10] 6.26% [at 15.8 µM] | activity change, negative = cytotoxicity [15] 13.7% [at 15.8 µM] | activation [11] -0.937% [at 15.8 µM] | activity, negative = inhibition [12] 2.52% [at 10.5 µM] | activation [13] -0.182% [at 11.8 µM] | activity change, negative = cytotoxicity [14] -0.0622% [at 19 µM]

CN(C(=O)c1c(O)c2ccccc2n(C)c1=O)c1ccccc1
inactive: Potency [1] | Potency [2] | Potency [3] | Potency [4] | Potency [5] | Potency [6] | Potency [7] | Potency [8] | outcome [15] | outcome [11] | Potency [14]

CO[Si](CCCOCC1CO1)(OC)OC (stereo not drawn)
inactive: Potency [1] | Potency [2] | Potency [3] | Potency [4] | Potency [16] | Potency [5] | Potency [6] | Potency [7] | Potency [8] | Potency [10] | outcome [15] | outcome [11] | outcome [12] | outcome [13] | Potency [14]

Cc1sccc1Br
inactive: Potency [1] | Potency [2] | Potency [3] | Potency [4] | Potency [16] | Potency [18] | Potency [5] | Potency [8] | Potency [9] | Potency [10] | outcome [15] | outcome [11] | outcome [13] | Potency [14]

CC(NC(CCc1ccccc1)C(=O)O)C(=O)N1C(=O)N(C)CC1C(=O)O (stereo not drawn)
inactive: Potency [1] | Potency [2] | Potency [3] | Potency [4] | outcome [17] | Potency [18] | Potency [5] | Potency [6] | Potency [7] | Potency [8] | Potency [9] | Potency [10] | outcome [15] | outcome [11] | outcome [12] | outcome [13] | Potency [14]

C=CCS(=O)(=O)O
inactive: Potency [1] | Potency [2] | Potency [3] | Potency [4] | Potency [16] | outcome [17] | Potency [18] | Potency [5] | Potency [6] | Potency [8] | Potency [10] | outcome [11] | outcome [12] | outcome [13]

CC(C)(C)NCCNC(C)(C)C
inactive: Potency [1] | Potency [2] | Potency [3] | Potency [4] | Potency [16] | outcome [17] | Potency [18] | Potency [5] | Potency [6] | Potency [7] | Potency [9] | outcome [15] | Potency [14]
